# Assay results published in PubChem BioAssay AID1625 (Sanford-Burnham Center for Chemical Genomics, 2009).
# The whole screen tested about 190,000 compounds, of which about 570 (0.3%) were called active.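 The calls were made as follows: active = z-score above 3 at 5 µM with at least 500 cells counted in the well; inconclusive = wells under 500 cells, flagged as cytotoxic or low count; inactive = the rest.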 The full list was thinned out, with actives kept by preference.
# Assay: up-regulation of insulin promoter-GFP reporter – imaging, high-content screening, mouse beta cells (AID 1625);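 as to cell count: total cells summed across four imaged fields per well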
# Settings: MIN6 insulin promoter-GFP reporter, at 5 µM; cell count: measured here: cytotoxicity, nuclei count; z-score: stronger effect = higher value
SMILES,cell count [cells],z-score
COc1ccc(F)cc1S(=O)(=O)N1CCCCC1,1090,0.19 (inactive)
CCOc1c(Nc2cccc(Cl)c2)c(=O)c1=O,1030,0.15 (inactive)
C/C(=N\Nc1cccc(C(=O)O)c1)c1ccc2c(c1)Nc1ccccc1S2,1020,-0.12 (inactive)
S=C(NCCc1ccccc1)N1CCn2cccc2C1c1ccncc1 (stereo unspecified),1320,0.43 (inactive)
CN(c1ccccc1)c1ccc(/C=c2\s/c(=C(/C#N)C(=O)C(C)(C)C)n(Cc3ccco3)c2=O)cc1,1460,12.8 (active)
C=CCNC(=S)N1CCN(CCN=Cc2c(C)[nH]n(-c3ccc([N+](=O)[O-])cc3)c2=O)CC1,1470,1.08 (inactive)
Cc1ccc(CNC(=O)C2CC(=O)N(C3CCCCCCC3)C2)cc1 (stereo unspecified),1550,-0.31 (inactive)
Cc1ccc(-c2nnn(CC(=O)N(CCO)C(C(=O)NC(C)(C)C)c3ccncc3)n2)cc1 (stereo unspecified),1330,-0.54 (inactive)
CCOC(=O)CN(C(=O)COc1nc(-c2ccccc2)cc(C)c1C#N)c1ccc(F)cc1,1080,-0.04 (inactive)
COC(=O)c1cc(C)sc1NC(=O)CC1Nc2ccccc2NC1=O (stereo unspecified),1110,2.17 (inactive)
Cc1oc(C(N)=O)cc1COc1ccc(C(N)=O)cc1,1120,-0.28 (inactive)
CC12CN(NC(=O)c3ccc(Cl)cc3)C3(C#N)CC1CCC23C (stereo unspecified),1610,-0.1 (inactive)
CCOC(=O)CSc1nc2c(sc(=S)n2CCc2ccccc2)c(=O)n1Cc1ccco1,1440,-0.59 (inactive)
CC1Cc2ccccc2N1S(=O)(=O)c1ccc(Cl)nc1 (stereo unspecified),1130,0.1 (inactive)
CCC(C)N(C)C1CCN(C(=S)Nc2ccc(OC)cc2)CC1 (stereo unspecified),1120,0.62 (inactive)
CNC(=S)NNC(=O)c1oc2nc(-c3ccccc3)cc(-c3ccco3)c2c1N,871,3.41 (active)
CC(=O)Nc1ccc(CC#N)cc1,1210,-0.63 (inactive)
O=C1CCCC(O)=C1C=NCCc1ccccc1,1000,3.02 (active)
CC(=O)Nc1ccc(NC(=O)COc2ccc(S(=O)(=O)NC(C)c3ccccc3)cc2)cc1 (stereo unspecified),1520,-0.4 (inactive)
COc1ccccc1CNC(=O)CCn1c(=O)sc2ccccc21,1300,-0.13 (inactive)
CCOc1cccc(/C=C/c2ccc3ccccc3n2)c1OC(C)=O,1230,-0.46 (inactive)
CCc1nnc(NC(=O)CCC(=O)O)s1,879,-0.23 (inactive)
OC(c1ccccc1)C(CN1CCOCC1)c1ccccc1 (stereo unspecified),1160,-0.19 (inactive)
O=C(COC(=O)C1CCCCC1)Nc1ccc([N+](=O)[O-])cc1,1220,-0.06 (inactive)
O=C(CNC(=O)c1ccco1)OCC(=O)c1ccccc1,1220,4.35 (active)
COc1cc(SC)ccc1C(=O)Nc1cc(C)ccn1,1210,0 (inactive)
COCc1cc(=O)[nH]c(SC)n1,1140,-0.01 (inactive)

SMILES,cell count [cells],z-score
O=C(Nc1ccc2c(c1)OCCO2)C1CCCN(c2ncccn2)C1 (stereo unspecified),1560,-0.18 (inactive)
Cc1ccc(C(=O)N/C(=C\c2ccco2)C(=O)N2CCSCC2)cc1C,1360,-0.32 (inactive)
CCn1c(Cc2cccs2)nnc1SCC(=O)c1ccc(C)cc1,827,-1.87 (inactive)
Cc1nc2ccccc2nc1N/N=C/c1ccc(O)cc1O,1210,-3.3 (inactive)
Cc1nc2c(c(=O)n1Cc1ccco1)c1nc3ccccc3nc1n2Cc1ccccc1,1260,-1.6 (inactive)
Cc1cc(C)nc(N2CCC(C(=O)Nc3ccc4c(c3)OCCO4)CC2)n1,1130,3.37 (active)
O=C(CC1Nc2ccccc2NC1=O)Nc1ccccc1NC(=O)CC1Nc2ccccc2NC1=O (stereo unspecified),1140,0.1 (inactive)
CCOc1ccc(OCC)c(-c2c(=O)n(OCc3ccc(Cl)cc3)c3ccccc3[n+]2[O-])c1,1410,3.34 (active)
CC(C)CNC(=O)C(=O)NCc1ccccc1,1620,-0.28 (inactive)
O=c1c([N+](=O)[O-])cccn1Cc1ccc(F)cc1Cl,1280,3.36 (active)
O=C(Cc1cccs1)Nc1nnc(C2CC2)s1,1650,1.57 (inactive)
CCOC(=O)c1ccc(S(=O)(=O)N(CCO)Cc2cc3cc(OC)c(OC)cc3[nH]c2=O)cc1,1080,-0.14 (inactive)
CCCCSc1nnc2c(n1)OC=Nc1ccccc1-2,1140,-0.42 (inactive)
Cc1nn(-c2ccccc2)c(C)c1NC(=O)COc1ccc(Cl)cc1Cl,1470,1.23 (inactive)
COc1ccccc1Nc1nc(N)nc(CSC(=S)N2CCOCC2)n1,1080,-0.34 (inactive)
O=C1CCCCC(=O)c2ccccc2N1,1400,0.07 (inactive)
Cn1nc(C(C)(C)C)c([N+](=O)[O-])c1C(N)=O,1080,-0.1 (inactive)
COc1ccc(OC)c(-c2c(=O)n(OCc3ccccc3Br)c3ccccc3[n+]2[O-])c1,1330,-0.44 (inactive)
CCc1cccc(CC)c1NC(=S)Nc1ccc2cn[nH]c2c1,1180,-0.06 (inactive)
CCOc1c2ccc(C(=O)NCc3ccc(OC(F)(F)F)cc3)cc2nn1C,1370,2.39 (inactive)
CCOC(=O)C1=C(N)N2C(=O)C(C)SC2=C(C(=O)OCC)C1c1cc(OC)c(OC)c(OC)c1 (stereo unspecified),1120,-0.67 (inactive)
O=C1CCCCC1C(=O)c1ccccc1 (stereo unspecified),991,-0.12 (inactive)
O=C(CCCN1C(=O)/C(=C\c2ccccc2)SC1=S)Nc1ccccc1O,1110,-1.05 (inactive)
N#C/C(=C\N1CCOCC1)S(=O)(=O)c1ccc(Cl)cc1,930,-0.15 (inactive)
COCc1cc(=O)oc2cc(NS(=O)(=O)c3ccc(C)cc3)ccc12,1024,0.12 (inactive)
CCCN(c1ccc(C)cc1)c1nc(=O)c2cccnc2s1,1150,0.79 (inactive)
